Experimental data as given in PubChem BioAssay (NCATS).
Results filed as inconclusive are left out. Active and inactive are the calls of the source. Calls follow the shape of the dose curve; as a rule, active = well fitted curve in the direction sought with a large enough effect; inconclusive = small, poorly fitted or top-dose-only effect, or another doubt; inactive = no such curve, though single readings can be large; an effect the other way counts as inactive or inconclusive.

Columns and labels:
[1] = target: Thioredoxin reductase 1, cytoplasmic (Rattus norvegicus) (UniProt O89049); assay: qHTS Assay for Inhibitors of Mammalian Selenoprotein Thioredoxin Reductase 1 (TrxR1) (AID 488773); settings: Potency: inhibition;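 also: drop in NADPH fluorescence over an 8 min run after selenite addition; series mostly up to about 57 µM; nearly all actives have a fitted effect of over 40% in size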
Chain of Thioredoxin reductase 1, cytoplasmic (Rattus norvegicus) (O89049 whole entry, looked up): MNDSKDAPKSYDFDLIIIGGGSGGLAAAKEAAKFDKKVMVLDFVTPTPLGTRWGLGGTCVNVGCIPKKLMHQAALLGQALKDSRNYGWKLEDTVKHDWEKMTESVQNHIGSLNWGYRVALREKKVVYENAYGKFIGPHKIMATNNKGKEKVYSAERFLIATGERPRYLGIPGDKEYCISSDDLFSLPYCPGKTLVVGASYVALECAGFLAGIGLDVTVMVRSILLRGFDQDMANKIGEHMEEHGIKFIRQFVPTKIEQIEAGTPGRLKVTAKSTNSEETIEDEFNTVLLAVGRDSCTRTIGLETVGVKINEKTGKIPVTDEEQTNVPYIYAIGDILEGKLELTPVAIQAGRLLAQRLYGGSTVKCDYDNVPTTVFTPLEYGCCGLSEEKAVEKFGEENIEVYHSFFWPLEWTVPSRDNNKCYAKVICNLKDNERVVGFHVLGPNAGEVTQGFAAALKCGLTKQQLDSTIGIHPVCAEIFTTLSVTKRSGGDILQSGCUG
Procedure, shortened: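 Inhibition is scored from the loss of NADPH fluorescence between first and last reads of an 8-min kinetic run. Selenite (400 uM) was the substrate, added after 15 min compound preincubation at room temperature.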

[2] = target: Flap endonuclease 1 (Homo sapiens) (UniProt P39748); assay: qHTS Validation Assay for the Inhibitors of Human Flap endonuclease 1 (FEN1) (AID 488816)
Chain of Flap endonuclease 1 (Homo sapiens) (P39748 whole entry, looked up): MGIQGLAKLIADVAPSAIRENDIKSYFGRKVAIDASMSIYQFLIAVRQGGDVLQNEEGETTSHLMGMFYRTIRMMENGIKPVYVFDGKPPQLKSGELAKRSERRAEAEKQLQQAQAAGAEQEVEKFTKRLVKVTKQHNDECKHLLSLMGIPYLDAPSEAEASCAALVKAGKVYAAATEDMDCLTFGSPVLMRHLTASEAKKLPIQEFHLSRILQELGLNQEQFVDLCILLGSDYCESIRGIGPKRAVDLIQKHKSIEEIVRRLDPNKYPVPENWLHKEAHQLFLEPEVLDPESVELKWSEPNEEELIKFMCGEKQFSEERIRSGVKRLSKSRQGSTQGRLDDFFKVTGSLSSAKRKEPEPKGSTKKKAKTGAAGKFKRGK
Procedure, shortened: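 Steps: add FEN1 (10 nM reagent) or buffer only; pin compounds; hold 15 min at room temperature; start with substrate, 50 nM final; read at 0 and 15 min; correct, normalize and fit a four-parameter Hill curve.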

[3] = target: M-phase phosphoprotein 8 (Homo sapiens) (UniProt Q99549); assay: qHTS Validation Assay for Inhibitors for MPP8 Chromodomain Interactions with Methylated Histone Tails (AID 488949); also: nearly all actives have a fitted effect of over 55% in size; also: potency is read from the fitted curve at half-maximal effect
Chain of M-phase phosphoprotein 8 (Homo sapiens) (Q99549 whole entry, looked up): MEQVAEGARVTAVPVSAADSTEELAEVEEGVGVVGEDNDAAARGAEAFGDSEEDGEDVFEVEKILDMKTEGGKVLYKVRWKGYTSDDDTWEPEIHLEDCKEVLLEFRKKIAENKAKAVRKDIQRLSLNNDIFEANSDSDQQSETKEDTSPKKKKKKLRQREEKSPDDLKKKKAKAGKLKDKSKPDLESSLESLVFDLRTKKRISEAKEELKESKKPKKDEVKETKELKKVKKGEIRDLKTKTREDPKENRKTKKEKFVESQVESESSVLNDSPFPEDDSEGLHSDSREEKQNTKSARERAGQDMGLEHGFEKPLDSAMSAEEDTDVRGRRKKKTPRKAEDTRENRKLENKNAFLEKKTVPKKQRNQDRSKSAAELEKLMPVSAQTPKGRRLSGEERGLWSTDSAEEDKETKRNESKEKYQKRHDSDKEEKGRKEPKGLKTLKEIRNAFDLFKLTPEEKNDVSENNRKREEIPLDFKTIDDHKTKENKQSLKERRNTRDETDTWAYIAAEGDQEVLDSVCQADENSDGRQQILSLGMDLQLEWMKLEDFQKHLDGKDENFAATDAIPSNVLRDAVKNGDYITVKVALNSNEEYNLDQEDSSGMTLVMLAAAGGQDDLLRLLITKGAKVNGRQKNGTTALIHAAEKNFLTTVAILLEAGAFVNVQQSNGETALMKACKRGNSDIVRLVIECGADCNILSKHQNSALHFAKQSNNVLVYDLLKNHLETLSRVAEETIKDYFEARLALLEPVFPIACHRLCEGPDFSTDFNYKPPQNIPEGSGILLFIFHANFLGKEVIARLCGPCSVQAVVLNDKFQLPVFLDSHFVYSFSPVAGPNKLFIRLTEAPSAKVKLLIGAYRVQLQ
Procedure, shortened: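 Chemiluminescent proximity assay: histidine-tag capture via nickel acceptor beads, biotin peptide via streptavidin donor beads. Protein and peptide each at 50 nM, pH 7.4, with 30 min incubations at room temperature for complex formation, compound exposure and bead binding.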

[4] = target: Chromobox protein homolog 1 (Homo sapiens) (UniProt P83916); assay: qHTS Validation Assay for Inhibitors of HP1-beta Chromodomain Interactions with Methylated Histone Tails (AID 488953); also: nearly all actives have a fitted effect of over 50% in size; also: potency is read from the fitted curve at half-maximal effect
Chain of Chromobox protein homolog 1 (Homo sapiens) (P83916 whole entry, looked up): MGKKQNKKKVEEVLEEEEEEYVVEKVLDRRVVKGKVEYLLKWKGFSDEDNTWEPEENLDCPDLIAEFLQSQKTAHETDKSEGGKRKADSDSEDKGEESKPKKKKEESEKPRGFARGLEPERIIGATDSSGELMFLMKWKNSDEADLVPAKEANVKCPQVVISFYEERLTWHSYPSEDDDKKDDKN
Procedure, shortened: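 Disruption of preformed HP1-beta:H3K9me3 peptide complexes (both 50 nM, PBS pH 7.4 with 0.01% Tween-20) is measured by AlphaScreen after 30 min compound exposure at room temperature, using streptavidin donor and nickel chelate acceptor beads at 10 ug/mL final.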

[5] = target: Methanococcus maripaludis chaperonin (MmCpn) (UniProt Q6LX38); assay: High-Throughput Screening for Modulators of Cytosolic Chaperonin Activity: MmCpn Primary Screen (AID 488978)
Chain of Methanococcus maripaludis chaperonin (MmCpn) (Q6LX38 1-543): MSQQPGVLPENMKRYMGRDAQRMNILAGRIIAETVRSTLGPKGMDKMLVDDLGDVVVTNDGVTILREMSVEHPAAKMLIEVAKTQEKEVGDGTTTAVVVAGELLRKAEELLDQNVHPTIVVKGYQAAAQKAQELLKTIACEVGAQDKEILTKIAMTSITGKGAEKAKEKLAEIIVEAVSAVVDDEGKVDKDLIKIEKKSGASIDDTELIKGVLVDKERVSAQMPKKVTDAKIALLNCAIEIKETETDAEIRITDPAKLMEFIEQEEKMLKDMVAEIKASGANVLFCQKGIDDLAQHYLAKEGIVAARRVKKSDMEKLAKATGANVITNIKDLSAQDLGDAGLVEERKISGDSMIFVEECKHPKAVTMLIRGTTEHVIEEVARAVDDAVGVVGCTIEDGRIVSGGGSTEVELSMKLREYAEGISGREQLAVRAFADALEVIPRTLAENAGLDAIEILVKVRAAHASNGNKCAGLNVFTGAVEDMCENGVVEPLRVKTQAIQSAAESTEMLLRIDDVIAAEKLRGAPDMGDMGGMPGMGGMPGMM
Procedure, shortened: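 HTRF readout (320 nm excitation, 590/665 nm emission) of ADP generated by 50 nM MmCpn hydrolysing 30 uM ATP during 10 min at 37C; compound preincubated 5 min RT.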

[6] = target: Thyrotropin receptor (Homo sapiens) (UniProt P16473); assay: qHTS Assay for Antagonists of the Thyroid Stimulating Hormone Receptor (AID 488980); also: series mostly up to about 58 µM
Chain of Thyrotropin receptor (Homo sapiens) (P16473 whole entry, looked up): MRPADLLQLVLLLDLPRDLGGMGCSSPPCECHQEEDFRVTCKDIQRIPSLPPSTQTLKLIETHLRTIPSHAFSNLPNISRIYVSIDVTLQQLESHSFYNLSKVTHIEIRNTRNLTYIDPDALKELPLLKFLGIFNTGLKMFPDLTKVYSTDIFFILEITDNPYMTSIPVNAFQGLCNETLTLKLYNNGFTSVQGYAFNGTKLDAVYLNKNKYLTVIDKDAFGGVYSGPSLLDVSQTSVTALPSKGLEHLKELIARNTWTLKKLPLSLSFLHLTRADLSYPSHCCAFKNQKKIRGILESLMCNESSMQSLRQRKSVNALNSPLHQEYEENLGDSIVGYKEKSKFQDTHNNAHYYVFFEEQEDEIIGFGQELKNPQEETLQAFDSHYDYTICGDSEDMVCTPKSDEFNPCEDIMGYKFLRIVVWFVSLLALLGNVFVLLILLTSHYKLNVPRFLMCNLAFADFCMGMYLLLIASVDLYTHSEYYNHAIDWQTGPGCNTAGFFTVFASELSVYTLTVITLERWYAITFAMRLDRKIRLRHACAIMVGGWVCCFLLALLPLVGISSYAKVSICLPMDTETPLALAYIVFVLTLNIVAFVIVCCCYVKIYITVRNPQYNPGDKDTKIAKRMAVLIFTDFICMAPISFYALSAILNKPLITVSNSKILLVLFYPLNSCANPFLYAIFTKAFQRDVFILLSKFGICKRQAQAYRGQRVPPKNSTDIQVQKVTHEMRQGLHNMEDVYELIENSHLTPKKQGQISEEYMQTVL
Procedure, shortened: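 Inhibition of TSH-stimulated cAMP accumulation was quantified by homogeneous time-resolved FRET in TSHR-transfected HEK293 cells. Agonist: TSH, 4 nM final (EC80).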

[7] = target: D(1A) dopamine receptor (Homo sapiens) (UniProt P21728); assay: HTS Assay for Allosteric Agonists of the Human D1 Dopamine Receptor: Primary Screen for Agonists (AID 488981)
Chain of D(1A) dopamine receptor (Homo sapiens) (P21728 whole entry, looked up): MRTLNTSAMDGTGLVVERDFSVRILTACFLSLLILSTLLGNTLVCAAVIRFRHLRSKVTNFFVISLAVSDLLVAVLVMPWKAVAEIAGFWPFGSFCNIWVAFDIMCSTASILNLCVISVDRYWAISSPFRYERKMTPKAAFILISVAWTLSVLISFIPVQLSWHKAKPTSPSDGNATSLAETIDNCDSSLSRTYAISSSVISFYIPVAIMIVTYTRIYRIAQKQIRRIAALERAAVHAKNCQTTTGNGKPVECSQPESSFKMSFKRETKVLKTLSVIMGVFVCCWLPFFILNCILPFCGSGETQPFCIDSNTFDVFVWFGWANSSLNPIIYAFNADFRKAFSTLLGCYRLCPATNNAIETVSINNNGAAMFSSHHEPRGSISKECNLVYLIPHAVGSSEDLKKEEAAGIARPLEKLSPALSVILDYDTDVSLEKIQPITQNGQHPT
Procedure, shortened: (§1)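 Tetracycline-induced HEK293 T-REx cells force-coupled to calcium signalling were incubated overnight at 30 C and dye-loaded at room temperature. Calcium flux over 180 s after compound addition flagged agonists; a further 180 s read after EC20 dopamine flagged potentiators.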

[8] = target: D(1A) dopamine receptor (Homo sapiens) (UniProt P21728); assay: HTS Assay for Allosteric Agonists of the Human D1 Dopamine Receptor: Primary Screen for Potentiators (AID 488982)
Procedure, shortened: as §1

[9] = target: Transient receptor potential cation channel subfamily V member 1 (Homo sapiens) (UniProt Q8NER1); assay: HTS Assay for Compounds that Act as Enhancers of the Vanilloid Receptor 1 (AID 488979)
Chain of Transient receptor potential cation channel subfamily V member 1 (Homo sapiens) (Q8NER1 whole entry, looked up): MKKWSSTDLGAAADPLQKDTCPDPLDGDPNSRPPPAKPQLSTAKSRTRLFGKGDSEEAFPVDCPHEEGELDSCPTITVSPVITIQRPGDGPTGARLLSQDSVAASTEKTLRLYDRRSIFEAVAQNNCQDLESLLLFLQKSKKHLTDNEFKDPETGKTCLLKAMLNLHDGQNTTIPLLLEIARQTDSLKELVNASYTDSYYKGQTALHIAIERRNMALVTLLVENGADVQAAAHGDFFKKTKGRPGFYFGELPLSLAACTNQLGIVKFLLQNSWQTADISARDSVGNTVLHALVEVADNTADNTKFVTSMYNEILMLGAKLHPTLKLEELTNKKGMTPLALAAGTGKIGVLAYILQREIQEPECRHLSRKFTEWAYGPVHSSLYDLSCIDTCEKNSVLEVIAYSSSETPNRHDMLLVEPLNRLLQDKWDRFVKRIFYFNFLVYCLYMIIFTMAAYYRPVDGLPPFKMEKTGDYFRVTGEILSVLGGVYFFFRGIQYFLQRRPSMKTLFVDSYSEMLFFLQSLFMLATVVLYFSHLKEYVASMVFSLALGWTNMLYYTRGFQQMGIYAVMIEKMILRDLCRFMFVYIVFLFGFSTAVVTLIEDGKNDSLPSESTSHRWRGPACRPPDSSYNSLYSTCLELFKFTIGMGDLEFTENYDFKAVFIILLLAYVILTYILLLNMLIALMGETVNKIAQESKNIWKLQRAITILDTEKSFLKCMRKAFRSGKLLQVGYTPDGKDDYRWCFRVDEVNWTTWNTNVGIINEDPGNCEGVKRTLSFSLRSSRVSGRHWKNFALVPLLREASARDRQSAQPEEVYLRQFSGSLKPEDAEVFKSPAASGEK
Procedure, shortened: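 TRPV1-expressing cells loaded with Fluo-8 calcium dye; compounds added and calcium influx read kinetically for 3 min (agonist phase), then capsaicin at EC20 added and read 2 min more for enhancement. Fluorescence ex 480/em 520 nm.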

[10] = target: D(1A) dopamine receptor (Homo sapiens) (UniProt P21728); assay: HTS Assay for Allosteric Agonists of the Human D1 Dopamine Receptor: Primary Screen for Antagonists (AID 488983);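 also: calcium flux response to an EC80 dopamine challenge measured with no-wash dye; nearly all actives have a fitted effect of over 65% in size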
Procedure, shortened: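 Kinetic fluorescence at 1 cycle/sec tracked intracellular calcium in force-coupled, tetracycline-inducible HEK293 T-REx D1 cells. Loss of response to an EC80 dopamine dose, given 180 s after compound, marked antagonists.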

Measured: Potency

OCCN1CCN(CC/C=C2/c3ccccc3Sc3ccc(C(F)(F)F)cc32)CC1
active: [3] 25.1 µM | [4] 35.5 µM
inactive: [1] | [2] | [5] | [6] | [7] | [8]

CCN(CC)CCNC(=O)c1ccc(NC(C)=O)cc1
inactive: [1] | [2] | [3] | [4] | [5] | [9] | [7] | [8] | [10]

CN(C)CC[C@@H](c1ccc(Br)cc1)c1ccccn1
inactive: [1] | [2] | [3] | [4] | [5] | [9] | [7] | [8] | [10]

CN(C(=O)CCCOc1ccc2[nH]c(=O)ccc2c1)C1CCCCC1
inactive: [1] | [2] | [3] | [4] | [5] | [9] | [6] | [7] | [8] | [10]

NC/C=C/C(=O)O
inactive: [1] | [2] | [3] | [4] | [5] | [9] | [6] | [7] | [8] | [10]

Nc1c2c(nc3ccccc13)CCCC2O (stereo not drawn)
inactive: [1] | [2] | [3] | [4] | [5] | [9] | [6] | [7] | [8] | [10]

Cc1ccc(Cl)c(Nc2ccccc2C(=O)O)c1Cl
inactive: [1] | [2] | [3] | [4] | [5] | [9] | [6] | [7] | [8] | [10]

CC(=O)Oc1cc(C(C)C)c(OCCN(C)C)cc1C
inactive: [1] | [2] | [3] | [4] | [5] | [9] | [6] | [7] | [8] | [10]

COc1ccc(CCN(C)CCCC(C#N)(c2cc(OC)c(OC)c(OC)c2)C(C)C)cc1OC (stereo not drawn)
inactive: [1] | [2] | [3] | [4] | [5] | [9] | [6] | [7] | [8] | [10]

C=CCc1ccccc1OCC(O)CNC(C)C (stereo not drawn)
inactive: [1] | [2] | [3] | [4] | [5] | [9] | [6] | [7] | [8] | [10]

CCOC(=O)c1cnc2c(cnn2CC)c1NN=C(C)C
inactive: [1] | [2] | [3] | [4] | [5] | [9] | [7] | [8] | [10]

O=C(O)CCCCCCCC(=O)O
inactive: [1] | [2] | [3] | [4] | [5] | [9] | [6] | [7] | [8] | [10]

C[N+](C)(C)CCOC(N)=O
inactive: [1] | [2] | [3] | [4] | [5] | [9] | [6] | [7] | [8] | [10]

CCCCCN(CCCCC)C(=O)C(CCC(=O)O)NC(=O)c1ccc(Cl)c(Cl)c1 (stereo not drawn)
inactive: [1] | [2] | [3] | [4] | [5] | [9] | [6] | [10]

C[N+](C)(C)CCOC(=O)CCC(=O)OCC[N+](C)(C)C
inactive: [1] | [2] | [3] | [4] | [5] | [9] | [6] | [7] | [8]

COC(=O)[C@H]1[C@H]2C[C@@H]3c4[nH]c5cc(OC)ccc5c4CCN3C[C@H]2C[C@@H](OC(=O)c2cc(OC)c(OC)c(OC)c2)[C@@H]1OC
inactive: [1] | [2] | [5] | [9] | [6] | [7] | [8] | [10]
active: [3] 20 µM | [4] 39.8 µM

CCn1ccnc1CC1COc2ccccc2O1 (stereo not drawn)
inactive: [1] | [2] | [3] | [4] | [5] | [9] | [6] | [7] | [8] | [10]

O=C(O)CP(=O)(O)O
inactive: [1] | [2] | [3] | [4] | [5] | [9] | [6] | [7] | [8] | [10]

CC(C)COCC(CN(Cc1ccccc1)c1ccccc1)N1CCCC1 (stereo not drawn)
inactive: [1] | [2] | [3] | [4] | [5] | [9] | [7] | [8] | [10]

CNCCC(Oc1ccccc1OC)c1ccccc1 (stereo not drawn)
inactive: [1] | [2] | [3] | [4] | [5] | [9] | [6] | [7] | [8]

c1ccc2c(c1)CCCC2C1=NCCN1 (stereo not drawn)
inactive: [1] | [2] | [3] | [4] | [5] | [9] | [6] | [7] | [10]

N[C@@H](COP(=O)(O)O)C(=O)O
inactive: [1] | [2] | [3] | [4] | [5] | [6] | [7] | [8] | [10]
